# TcdB inh = inhibitors of Clostridioides difficile toxin B glycohydrolase | P18177 | inhibition, % at 9.99 µM | TcdB glycohydrolase enzymatic assay, plate reader | AID 652162 | 350,000 compounds, 0.24% hits; in the data active means inhibition above about 10%
# PrP UTR inh = inhibition of PrP 5' UTR reporter expression; cell-based PrP 5' UTR mRNA reporter, plate reader; 340,000 compounds, 0.35% hits; inhibition, % (test concentration not listed); in the data active means inhibition above about 52%; further: 0 = median of the neutral control wells
# Y pestis TopoI = inhibitors of Yersinia pestis topoisomerase I. Y. pestis Topo-I cleavage product accumulation, plate reader. activity, % at 10 µM. 360,000 compounds, 0.064% hits; in the data active means activity above about 50%, passing the limit was not always enough
# BioA inh-1 = blocks M. tuberculosis BioA enzyme activity | 360,000 compounds, 0.096% hits | inhibition, % at 9.99 µM | AID 602481 | purified M. tuberculosis BioA enzyme, plate reader; in the data active means inhibition above about 40%
# BioA inh-2 = blocks M. tuberculosis BioA aminotransferase. shares compounds with BioA inh-1. purified BioA enzyme, plate reader, dose response. max activity, %. 310 tested, under 10 active;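 further: top concentration of the dilution series was 10 µM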
# HepG2 cytotox = kills HepG2 cells; shares compounds with BioA inh-1; HepG2 cytotoxicity, plate reader; max activity, %; 310 tested, under 10 active
# NIH3T3 tox 5 = cytotoxicity in NIH3T3 cells; activity change, negative = cytotoxicity, % at 26 µM; AID 651900; plate reader; shares compounds with BioA inh-1; 310 tested, under 10 active
# * = called active by the depositor; i = inactive; . = no result given; [ ] = another dose, or the depositor's remark. Hits are enriched below; roughly 0.53% of the tested compounds scored in any of these assays. Unless noted, how the calls were made is not given here.
SMILES,TcdB inh,PrP UTR inh,Y pestis TopoI,BioA inh-1,BioA inh-2,HepG2 cytotox,NIH3T3 tox 5
COc1ccccc1S(=O)(=O)N1CC[C@@H]2[C@H](CO)Nc3ccc(-c4cccc(C#N)c4)cc3[C@@H]21,.,.,.,48*,20,i,1
O=C(CSc1ccc2nnc(-c3cccs3)n2n1)N1CCOCC1,1,-9,-1,5,.,.,.
CCCC(=O)Nc1cccc(NC(=O)c2ccc(C)c([N+](=O)[O-])c2)c1,.,-18,-10,44*,-6,-15,-2
COc1ccc(C(=O)Nc2ccc3ncccc3c2)cc1,1,-19,1,21,.,.,.
CN(C)C(=O)C[C@H]1C=C[C@H](NC(=O)C2CCC2)[C@H](CO)O1,0,.,.,4,.,.,.
Cc1ccc(CSC2=NCCN2S(=O)(=O)c2ccccc2)cc1,2,-20,18,.,.,.,.
C[C@@H]1CN([C@H](C)CO)C(=O)Cc2cc(NC(=O)Cn3cnnn3)ccc2O[C@H]1CN(C)Cc1ccc2c(c1)OCO2,0,.,.,63*,-7,i,7[23.5 µM]
C[C@@H]1COC(=O)[C@H](CC(=O)OC(C)(C)C)C/C=C\C[C@H](CC(=O)N(CCO)Cc2ccccc2)C(=O)N1,2,-22,12,-2,.,.,.
O=C(c1ccccc1F)N1CC[C@@H]2[C@H](CO)Nc3ccc(Br)cc3[C@@H]21,-3,.,.,83*,-6,i,7
O=C(Nc1ccc2c(c1)[C@H]1C[C@@H](CC(=O)N3CCc4ccccc4C3)O[C@@H](CO)[C@H]1O2)c1cccnc1,1,.,.,42*,-6,i,-5
CO[C@H]1CN(C)C(=O)c2ccc(NC(=O)C3CC3)cc2OC[C@H](C)N(Cc2ccccc2)C[C@@H]1C,0,.,.,.,.,.,.
Cc1ccc2c(c1)-c1c(cnn1CC(=O)N(Cc1ccco1)C1CCCCC1)CO2,1,-25,30,-2,.,.,.
O=C(COC(=O)c1cc([N+](=O)[O-])ccc1N1CCOCC1)NCc1ccccc1,1,.,-10,0,.,.,.
C[C@@H]1CCCCO[C@@H](CN(C)C(=O)Nc2cccc3ccccc23)[C@H](C)CN([C@@H](C)CO)C(=O)c2cc(NC(=O)NC3CCCCC3)ccc2O1,-1,.,.,0,.,.,.
O=C(C[C@H]1C[C@@H]2c3cc(NC(=O)c4cccnc4)ccc3O[C@@H]2[C@@H](CO)O1)NCC(F)(F)F,0,.,.,44*,-5,i,0
O=C(C[C@@H]1C[C@H]2c3cc(NC(=O)c4cccnc4)ccc3O[C@H]2[C@@H](CO)O1)NCc1cc(F)ccc1F,0,.,.,41*,6,i,1[23.5 µM]
CC(Oc1ccc2c(-c3ccccc3)cc(=O)oc2c1)C(=O)NCc1ccccn1 (configuration not stated),2,-8,12,42*,-6,6,-10
C/C=C/c1ccc2c(c1)O[C@H](CN(C)C(=O)C1CCCCC1)[C@H](C)CN([C@@H](C)CO)S2(=O)=O,1,.,.,0,.,.,.

# Screening data: PubChem BioAssay, Broad Institute
